Measurements from PubChem BioAssay (NCI).
About 79,000 compounds went through this panel and 15% of them were active in at least one assay; those are over-represented in the sample as a whole. Calls of active or inactive are those of the source. Cut-off read from the data, not from the text of the source: active = growth inhibition above about 70%; inactive = the rest.

Assays:
[1] = NCI Yeast Anticancer Drug Screen. Data for the rad52 strain (AID 147);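 note: 0% = growth of vehicle-treated control cultures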; settings: S. cerevisiae rad52 mutant growth inhibition, stronger effect = higher value
In short: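 The repair-mutant yeast strain was incubated with compounds, then growth was read and inhibition derived relative to vehicle.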

[2] = NCI Yeast Anticancer Drug Screen. Data for the wt1 strain (AID 149);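 note: 0% = growth of vehicle-treated wt1 cultures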; settings: S. cerevisiae wt1 strain (SPY 50644) growth inhibition, stronger effect = higher value
In short: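 Measured: growth of wt1 yeast under compound versus vehicle treatment, reported as inhibition.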

[3] = NCI Yeast Anticancer Drug Screen. Data for the rad50EPP+ strain (AID 151);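 note: 0% = growth of vehicle-treated control cultures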; settings: S. cerevisiae rad50 mutant strain, stronger effect = higher value
In short: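 Vehicle-normalised growth inhibition; rad50EPP+ yeast strain, altered in DNA damage repair, compound-treated.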

[4] = NCI Yeast Anticancer Drug Screen. Data for the mgt1 strain (AID 153); settings: S. cerevisiae mgt1 mutant growth inhibition, stronger effect = higher value
In short: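 Vehicle-normalized growth inhibition is determined in mgt1 yeast, a strain selected for a defined alteration in DNA repair or cell cycle control.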

[5] = NCI Yeast Anticancer Drug Screen. Data for the rad50 strain (AID 155);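 note: 0% = growth of vehicle-only cultures of the same strain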; settings: S. cerevisiae rad50 strain growth inhibition, stronger effect = higher value
In short: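 Growth of the mutant yeast was measured after compound exposure and referenced to vehicle-treated cultures.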

[6] = NCI Yeast Anticancer Drug Screen. Data for the mec2-1 strain (AID 157); settings: S. cerevisiae mec2-1 strain, stronger effect = higher value
In short: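 Mutant yeast (mec2-1) grown with compound; growth inhibition relative to vehicle control reported.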

[7] = NCI Yeast Anticancer Drug Screen. Data for the rad14 strain (AID 159);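 note: 0% = growth of vehicle-treated control cultures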; settings: S. cerevisiae rad14 strain growth inhibition, stronger effect = higher value
In short: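 Here, inhibition of yeast growth was measured after compound exposure, using a strain with a genetic defect in DNA damage repair and vehicle-treated cultures as the reference.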

[8] = NCI Yeast Anticancer Drug Screen. Data for the sgs1 mgt1 strain (AID 161);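 note: 0% = growth of cultures given vehicle only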; settings: S. cerevisiae sgs1 mgt1 strain, stronger effect = higher value
In short: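 This yeast growth screen uses a strain with defined DNA-repair lesions; compound-treated growth is compared with vehicle-treated growth.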

[9] = NCI Yeast Anticancer Drug Screen. Data for the CLN2oe strain (AID 163);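 note: 0% = growth of vehicle-only control cultures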; settings: S. cerevisiae CLN2oe strain, stronger effect = higher value
In short: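 Compounds are applied to yeast harbouring a defined cell-cycle control change; reduced growth compared with vehicle-treated controls gives the value.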

[10] = NCI Yeast Anticancer Drug Screen. Data for the cln2 rad14 strain (AID 165);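 note: 0% = growth equal to vehicle treated cultures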; settings: S. cerevisiae cln2 rad14 strain, stronger effect = higher value
In short: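 Readout is yeast growth inhibition versus vehicle-treated controls, using a strain with cln2 and rad14 alterations exposed to compound.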

[11] = NCI Yeast Anticancer Drug Screen. Data for the bub3 strain (AID 167); settings: S. cerevisiae bub3 mutant strain, stronger effect = higher value
In short: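 Whole-cell yeast assay. The mutant strain was incubated with compounds, and growth inhibition was determined by comparison with vehicle-treated cells.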

[12] = NCI Yeast Anticancer Drug Screen. Data for the wt2 strain (AID 169);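 note: 0% = growth of vehicle-treated yeast cultures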; settings: S. cerevisiae wt2 strain growth inhibition, stronger effect = higher value
In short: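 Against vehicle-treated controls, the growth of yeast exposed to each compound was compared, and the inhibition was recorded.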

[13] = NCI Yeast Anticancer Drug Screen. Data for the mlh1 strain (AID 171);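 note: 0% = growth of vehicle-treated control cultures of the same strain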; settings: S. cerevisiae mlh1 strain growth inhibition, stronger effect = higher value
In short: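 Measured: yeast growth. Reference: vehicle-treated controls. Organism: strain with a defined alteration affecting DNA damage repair or cell cycle control, treated with compound.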

[14] = NCI Yeast Anticancer Drug Screen. Data for the sgs1 strain (AID 173);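 note: 0% = growth of vehicle-only control cultures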; settings: S. cerevisiae sgs1 mutant, stronger effect = higher value
In short: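 Each compound was added to cultures of the altered yeast strain. Growth was recorded, and inhibition was derived by comparison with vehicle controls.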

[15] = NCI Yeast Anticancer Drug Screen. Data for the mlh1 rad18 strain (AID 175); settings: S. cerevisiae mlh1 rad18 strain growth inhibition, stronger effect = higher value
In short: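 Genetically defined yeast (DNA repair-deficient) exposed to compounds; growth inhibition determined relative to vehicle.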

[16] = NCI Yeast Anticancer Drug Screen. Data for the rad18 strain (AID 177); settings: S. cerevisiae rad18 mutant growth inhibition, stronger effect = higher value
In short: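 Vehicle-treated cultures served as the baseline for scoring compound-induced growth inhibition in DNA-repair-mutant yeast.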

[17] = at 5.0 µM (retest, dose inferred, filed as 0.5)
[18] = at 50.0 µM (retest, dose inferred, filed as 5.0)

Measured: growth inhibition

CCCC/C([O-])=C1/C(=O)N(c2ccccc2)N=C1C.CCCC/C([O-])=C1/C(=O)N(c2ccccc2)N=C1C.[Cu+2]
inactive: [1]; at 1.2 µM 1% | [1]; at 3.7 µM 2% | [1]; at 11.0 µM 2% | [1]; at 33.0 µM 1% | [1]; at 100.0 µM -2% | [2]; at 1.2 µM 0% | [2]; at 3.7 µM -1% | [2]; at 11.0 µM -2% | [2]; at 33.0 µM -2% | [2]; at 100.0 µM -3% | [3]; at 1.2 µM -1% | [3]; at 3.7 µM 0% | [3]; at 11.0 µM -1% | [3]; at 33.0 µM -2% | [3]; at 100.0 µM 0% | [4]; at 1.2 µM -2% | [4]; at 3.7 µM -1% | [4]; at 11.0 µM 0% | [4]; at 33.0 µM 0% | [4]; at 100.0 µM -5% | [5]; at 1.2 µM 1% | [5]; at 3.7 µM 2% | [5]; [17] 28% | [5]; at 11.0 µM 2% | [5]; at 33.0 µM 1% | [5]; [18] 48% | [5]; at 50.0 µM -7.7% | [5]; at 100.0 µM 0% | [6]; at 1.2 µM -3% | [6]; at 3.7 µM -3% | [6]; [17] 10% | [6]; at 11.0 µM -6% | [6]; at 33.0 µM 1% | [6]; [18] 29% | [6]; at 50.0 µM -6.8% | [6]; at 100.0 µM -6% | [7]; at 1.2 µM 0% | [7]; at 3.7 µM 0% | [7]; at 11.0 µM -1% | [7]; at 33.0 µM -2% | [7]; at 100.0 µM -2% | [8]; [17] -2% | [8]; [18] 42% | [8]; at 50.0 µM -13.3% | [9]; at 1.2 µM -4% | [9]; at 3.7 µM -2% | [9]; at 11.0 µM 7% | [9]; at 33.0 µM 0% | [9]; at 100.0 µM 3% | [10]; [17] 27% | [10]; [18] 44% | [10]; at 50.0 µM 32.3% | [11]; at 1.2 µM -1% | [11]; at 3.7 µM -1% | [11]; [17] 26% | [11]; at 11.0 µM -4% | [11]; at 33.0 µM -2% | [11]; [18] 48% | [11]; at 50.0 µM -1% | [11]; at 100.0 µM -5% | [12]; at 1.2 µM 0% | [12]; at 3.7 µM 0% | [12]; at 11.0 µM -1% | [12]; at 33.0 µM -2% | [12]; at 100.0 µM -3% | [13]; at 1.2 µM 0% | [13]; at 3.7 µM -3% | [13]; at 11.0 µM -2% | [13]; at 33.0 µM -3% | [13]; at 100.0 µM -2% | [14]; at 1.2 µM 0% | [14]; at 3.7 µM -1% | [14]; at 11.0 µM -2% | [14]; at 33.0 µM -1% | [14]; at 100.0 µM -1% | [15]; [17] 6% | [15]; [18] 8% | [15]; at 50.0 µM -20.8% | [16]; at 1.2 µM -3% | [16]; at 3.7 µM -4% | [16]; at 11.0 µM -1% | [16]; at 33.0 µM -5% | [16]; at 100.0 µM -3%

COc1cccc2c1C(=O)c1c(O)c3c(c(O)c1C2=O)CC(O)(C(O)CO)CC3OC1CC(N2CCOCC2)C(O)C(C)O1 (stereo unspecified)
inactive: [5]; at 50.0 µM 56.9% | [8]; [17] 22% | [10]; [17] 18% | [10]; [18] 61% | [11]; [17] 25%
active: [1]; at 1.2 µM 96% | [1]; at 3.7 µM 96% | [1]; at 11.0 µM 96% | [1]; at 33.0 µM 96% | [1]; at 100.0 µM 96% | [2]; at 1.2 µM 96% | [2]; at 3.7 µM 96% | [2]; at 11.0 µM 97% | [2]; at 33.0 µM 97% | [2]; at 100.0 µM 97% | [3]; at 1.2 µM 84% | [3]; at 3.7 µM 96% | [3]; at 11.0 µM 97% | [3]; at 33.0 µM 97% | [3]; at 100.0 µM 97% | [4]; at 1.2 µM 97% | [4]; at 3.7 µM 97% | [4]; at 11.0 µM 97% | [4]; at 33.0 µM 98% | [4]; at 100.0 µM 97% | [5]; at 1.2 µM 96% | [5]; at 3.7 µM 97% | [5]; [17] 98% | [5]; at 11.0 µM 97% | [5]; at 33.0 µM 97% | [5]; [18] 98% | [5]; at 100.0 µM 97% | [6]; at 1.2 µM 97% | [6]; at 3.7 µM 97% | [6]; [17] 99% | [6]; at 11.0 µM 98% | [6]; at 33.0 µM 98% | [6]; [18] 99% | [6]; at 50.0 µM 91.3% | [6]; at 100.0 µM 98% | [7]; at 1.2 µM 95% | [7]; at 3.7 µM 96% | [7]; at 11.0 µM 96% | [7]; at 33.0 µM 97% | [7]; at 100.0 µM 97% | [8]; [18] 90% | [8]; at 50.0 µM 91.5% | [9]; at 1.2 µM 96% | [9]; at 3.7 µM 97% | [9]; at 11.0 µM 97% | [9]; at 33.0 µM 98% | [9]; at 100.0 µM 98% | [10]; at 50.0 µM 90.8% | [11]; at 1.2 µM 98% | [11]; at 3.7 µM 98% | [11]; at 11.0 µM 98% | [11]; at 33.0 µM 98% | [11]; [18] 93% | [11]; at 50.0 µM 93.5% | [11]; at 100.0 µM 98% | [12]; at 1.2 µM 96% | [12]; at 3.7 µM 97% | [12]; at 11.0 µM 96% | [12]; at 33.0 µM 97% | [12]; at 100.0 µM 98% | [13]; at 1.2 µM 97% | [13]; at 3.7 µM 97% | [13]; at 11.0 µM 97% | [13]; at 33.0 µM 98% | [13]; at 100.0 µM 98% | [14]; at 1.2 µM 97% | [14]; at 3.7 µM 97% | [14]; at 11.0 µM 97% | [14]; at 33.0 µM 98% | [14]; at 100.0 µM 98% | [15]; [17] 99% | [15]; [18] 98% | [15]; at 50.0 µM 91.1% | [16]; at 1.2 µM 96% | [16]; at 3.7 µM 96% | [16]; at 11.0 µM 97% | [16]; at 33.0 µM 97% | [16]; at 100.0 µM 98%
